Vif imaging: inhibitors of HIV Vif; inhibition, % at 7.49 µM; HEK293T cells, Vif self-association by quenched fluorescence, imaging, 24 h; 340,000 compounds, 0.35% hits; in the data active = inhibition above about 50%, passing the limit was not always enough; inconclusive = no clear call, values can overlap the other calls; inactive = below about 31%
MITF act: activators of MITF-driven TRPM1 promoter activity in SK-MEL-5 cells. SK-MEL-5 TRPM1-promoter luciferase, 24 h; % of positive control, neutral wells = 0. activation, % at 12.5 µM. 300,000 compounds, 0.75% hits. AID 588334;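 active = mean activation of at least 80% with every replicate also reaching 80%; inconclusive = mean reaches 80% but some replicate falls short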;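 note: 0% = neutral control wells and 100% = parthenolide positive control wells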
Wnt act: activators of Wnt/beta-catenin signaling | Wnt/beta-catenin reporter cell assay, activator, plate reader | AID 743398 | 300,000 compounds, 1.2% hits | activation, % at 9.35 µM; in the data active = activation above about 30%, passing the limit was not always enough; inconclusive = no clear call, values can overlap the other calls;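 note: 0% = neutral control wells and 100% = positive control wells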
N-glyco inh: N-linked glycosylation inhibition; D54 ERlucT glycosylation luciferase reporter, 24 h; percent of 100 nM tunicamycin response; reporter increase, % at 12.5 µM; 360,000 compounds, 0.23% hits; AID 588692;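 active = mean luciferase reporter signal, scaled so untreated is 0 and the glycosylation-blocking control 100, at or above a set limit in every replicate; inconclusive = mean reaches the limit but not every replicate does; inactive = mean below the limit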;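 note: luciferase carries N-glycosylation sites so blocking glycosylation raises the light; 0% = median of neutral control wells and 100% = median of 100 nM tunicamycin wells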
PfHsp90 yeast 2: inhibits growth of yeast expressing Plasmodium falciparum Hsp90. S. cerevisiae expressing PfHsp90, BacTiter-Glo ATP, 48 h; yeast lacking PDR1 and PDR3 efflux regulators. inhibition, % at 9.4 µM. 310,000 compounds, 0.32% hits. AID 504621;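 active = every replicate shows inhibition above about 80%, whatever the replicate mean, limit read from the data; inconclusive = mean inhibition reaches the set limit but some replicate falls short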;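 note: 0% = DMSO neutral controls and 100% = 20 µM radicicol positive controls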
esBAF inh: SWI/SNF esBAF complex inhibition. mouse ES cells, Bmi1-luciferase knock-in reporter, 24 h; 100% = twice the neutral-well signal. 350,000 compounds, 2% hits. reporter increase, % at 12.5 µM. AID 602393; in the data active = activation above about 40%; inconclusive = no clear call, values can overlap the other calls;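 note: 0% = median of the plate's neutral control wells and 100% = double that signal; a rise in the Bmi1 reporter signal indicates esBAF inhibition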
The depositor's hits bear a star; ? = inconclusive; nt = no result given. The list is not random: actives were taken first. Their share in the collection is about 3%.

SMILES | Vif imaging | MITF act | Wnt act | N-glyco inh | PfHsp90 yeast 2 | esBAF inh
c1ccc(-c2cc(-c3ccccc3)on2)cc1 | -0.4 | 78.9 | 41.5* | -9.7 | 5.8 | nt
COc1ccc(C2=NOC(Cn3nc(C(=O)NCc4ccco4)cc3-c3ccccc3)C2)cc1 (stereo not drawn) | -8.6 | 0.4 | -4.4 | -2.9 | 7.4 | -8.9
Cc1ccc(C2C(C(=O)c3cccs3)=C(O)C(=O)N2c2ccc(S(N)(=O)=O)cc2)cc1 (stereo not drawn) | -10.3 | 12.3 | -1.1 | 1.0 | 12.8 | nt
CCOc1ccc(NCc2cc3c(C(C)(C)C)nn(-c4ccccc4)c3[nH]c2=O)cc1 | nt | -19.5 | 2.0 | -1.4 | 103.2* | 6.1
O=C(OCn1ncc(Br)c(Br)c1=O)c1ccc(F)cc1 | nt | -85.2 | nt | -18.8 | 99.1* | -77.0
CCN1CCN(c2ccc(NC(=O)c3ccc4c(c3)OCO4)cc2)CC1 | -8.5 | 35.4 | 46.9* | -3.3 | nt | 11.2
O=C(NC(=S)Nc1cccc(Cl)c1N1CCCCC1)c1ccco1 | -7.3 | -10.7 | 0.1 | 0.3 | -7.3 | nt
O=C(Nc1ccc(Br)c(Cl)c1)c1ccco1 | 16.4 | 60.8 | nt | -3.1 | -7.4 | 51.7*
CC1(NC(=O)c2cccc(S(=O)(=O)N3CCCc4ccccc43)c2)CCS(=O)(=O)C1 (stereo not drawn) | -14.6 | 8.1 | 5.6 | -1.9 | -3.0 | -0.2
CCOc1cc(/C=C\[N+](=O)[O-])ccc1OCC(=O)Nc1ccccc1C | nt | -90.6 | nt | -0.2 | 110.2* | -4.8
COC(=O)c1ccccc1OCCCOc1ccc(C=O)cc1OC | 5.3 | 43.9 | nt | -13.8 | 14.7 | 70.1*
CCN1C(=O)CSC1=Nc1ccc(C(=O)O)cc1 | 0.0 | -3.7 | 0.2 | 3.8 | -7.4 | 1.4
Cc1nc2cc3ccccc3cc2s1 | 13.4 | 13.8 | -0.6 | 1.0 | -8.4 | 29.1
C[C@@H]1CN([C@@H](C)CO)C(=O)c2cc(NC(=O)c3ccncc3)ccc2O[C@@H](C)CCCCO[C@@H]1CN(C)CC1CCCCC1 | nt | nt | nt | nt | nt | 3.1
NC(=O)C1CCN(C(=O)c2ccc3nc(N4CCCCC4)sc3c2)CC1 | 5.6 | 46.0 | 1.0 | -2.5 | 10.3 | nt
CCCC(=O)Nc1ccc2c(c1)C(=O)N(C)C[C@@H](OC)[C@@H](C)CN(Cc1ccccc1F)[C@@H](C)CO2 | nt | nt | nt | nt | nt | 1.6
O=C(c1ccc2c(c1)OCO2)N1CCc2ccccc21 | 8.4 | 24.1 | 3.1 | -1.4 | -5.6 | 21.4
Cc1ccc(NC(=O)CCCSc2nc3ccccc3[nH]2)cc1 | 17.7 | -4.5 | 1.8 | 1.8 | 0.8 | nt
COc1cc2c(cc1OC)C(=O)N1[C@H]3c4ccccc4OC[C@@H]3[C@H](c3ccccc3)[C@]1(C)C(=O)N2 | -4.1 | -0.8 | -5.9 | 41.1* | 86.3* | 9.3
CC1(c2nnnn2Cc2ccccc2)CCC(=O)N1Cc1cccs1 (stereo not drawn) | nt | nt | -0.4 | nt | nt | nt
O=C(NCCc1ccccc1)c1c[nH]c2c(F)cccc2c1=O | -5.2 | nt | 4.3 | 1.5 | -7.6 | 38.1
Cc1cc(C)cc(NC(=S)Nc2cccc3cnccc23)c1 | -4.3 | -5.5 | 0.3 | 5.1 | -20.1 | nt
COc1ccc(NC(=O)Nc2nnc(-c3ccccc3F)s2)cc1 | -4.4 | 43.4 | -3.4 | 1.1 | -15.4 | nt
Cn1c(-c2ccc(F)cc2)cnc1SCC(=O)N1CCCc2ccccc21 | -0.6 | 17.8 | 5.3 | 3.6 | 11.1 | -1.8
Cc1nc2nc(-c3cccs3)[nH]c2cc1Br | -6.0 | nt | 65.7* | 2.3 | 30.3 | 27.1
SMILES | Vif imaging | MITF act | Wnt act | N-glyco inh | PfHsp90 yeast 2 | esBAF inh
CC(=O)N1c2ccccc2Oc2cc3ccccc3cc21 | 9.5 | 37.7 | ? | -0.8 | -15.0 | nt
O=C(CN(Cc1ccccc1)C(=O)CNS(=O)(=O)c1ccc(F)cc1)NCC1CCCO1 (stereo not drawn) | 10.1 | nt | -1.9 | -0.2 | 6.6 | 9.8
CC(C)(C)n1nc2c(c1NC(=O)c1ccccc1)CS(=O)(=O)C2 | -0.6 | 4.5 | -0.9 | 1.5 | -14.0 | nt
CC(=O)Nc1cccc(OCC(=O)Nc2ccccc2)c1 | -3.4 | nt | 38.3* | 0.3 | nt | 44.8*
O=C(c1ccccc1-c1nc(-c2ccccc2)no1)N1CCCC1 | 7.1 | 1.8 | 10.9 | -0.9 | 11.1 | 56.9*
CCn1c(/C=C\c2ccccc2C)nc2ccccc2c1=O | -0.9 | 15.1 | 3.6 | -0.5 | -16.2 | nt
CC1CCCN(C(=O)Nc2ccc(Br)cc2Cl)C1 (stereo not drawn) | -2.9 | 34.7 | 3.4 | 1.9 | 15.0 | nt
O=C(NCCc1cccs1)C1CC(c2cccc(F)c2)=NO1 (stereo not drawn) | nt | 1.6 | -2.5 | 5.3 | -9.8 | -1.5
COc1ccc(C(C(=O)NC2CCCCC2)N(C(=O)c2sc(C)nc2C)c2ccc(OC)cc2)cc1 (stereo not drawn) | -7.7 | -13.6 | 1.2 | -4.3 | -17.5 | -4.2
CC(=O)Nc1ccc2nc(-c3ccccn3)[nH]c2c1 | nt | 44.0 | 36.5* | -2.3 | -2.3 | 32.6
O=C1c2ccccc2C(Nc2ccc(S(=O)(=O)N3CCOCC3)cc2)N1c1cccnc1 (stereo not drawn) | -1.9 | nt | 1.6 | -1.9 | 12.8 | -5.4
Cc1ccc(C(CC(=O)c2ccco2)SCCO)cc1 (stereo not drawn) | 23.8 | 24.1 | 37.0* | 9.0 | -24.3 | 36.1
O=C(O)c1cccnc1-c1ncccc1C(=O)O | 14.5 | 7.9 | nt | 0.8 | 20.5 | nt
O=C(Nc1ccccc1)[C@H]1[C@H](CO)[C@H]2Cn3c(cccc3=O)[C@@H]1N2Cc1ccncc1 | nt | nt | nt | nt | nt | 2.6
Fc1ccc(C(CNC(=S)NC2CCCCC2)N2CCOCC2)cc1 (stereo not drawn) | -1.0 | 6.1 | 4.2 | 0.2 | 3.3 | nt
CCCCc1ccc(-c2csc(/C(C#N)=C\c3ccco3)n2)cc1 | 50.8* | -4.3 | 1.4 | 3.4 | -21.2 | nt
C/C(=N\NC(=O)c1cc2ccccc2cc1O)c1ccccn1 | 5.3 | -72.4 | 14.4 | -20.8 | 92.3* | -54.5
O=C(c1ccc(Cl)cc1)c1coc2ccc(O)cc12 | -6.2 | 86.6* | nt | -8.0 | 2.9 | 9.4
Cc1ccc2c(c1)NC(=O)c1cccnc1N2 | -0.4 | 52.1 | 1.0 | 0.7 | 22.0 | 63.3*
Cc1sc2nc3ccc(N4CCCCC4)nn3c(=O)c2c1C | -16.4 | 121.0* | -1.6 | 3.2 | -10.0 | -4.9
Oc1c(C(Nc2ccccn2)c2cccnc2)cc(Cl)c2cccnc12 (stereo not drawn) | 4.7 | -2.6 | -29.4 | -1.4 | 103.0* | nt
Cc1ccc(-c2nc(C(=O)NCCCN(C)C)cc3c2[nH]c2ccccc23)cc1 | 3.4 | -73.6 | 1.3 | 46.2* | -6.9 | -2.9
O=C(Nc1ccc2c(c1)OCO2)c1c(Cl)nc2sccn12 | 5.0 | 93.6* | nt | -1.6 | -28.0 | 48.9*
O=C1CC(c2cc(Br)ccc2F)c2cc3c(cc2N1)CCC3 (stereo not drawn) | -8.8 | -21.1 | -9.3 | 15.0 | 5.3 | nt
N#Cc1c(N)nc(N)nc1Nc1ccc(Br)cc1 | -4.2 | 3.8 | 29.4 | 4.9 | 4.3 | nt
O=C(CCc1ccccc1)Nc1ccccc1[N+](=O)[O-] | -23.3 | 42.3 | nt | -1.6 | 5.0 | nt

Screens as filed in PubChem BioAssay.
